From the supplement of paper PMC11732987, “Enantioselective OTUD7B fragment discovery through chemoproteomics screening and high-throughput optimisation” (Communications Chemistry, 2025)

Assays:
Experiment in all cases: log2 ratio of Biotin-Ahx-Ub-VS probe labelling (fragment/DMSO); higher = less target engagement (more negative = stronger competition), active = hit call of the paper (q ≤ 0.05, log2 ratio ≤ -1)
Details in all cases: compound concentration: 200 uM; treatment time: 3 h
ALG13 = molecular target: T1, ALG13 (UniProt Q9NP73)
T1 sequence (whole entry): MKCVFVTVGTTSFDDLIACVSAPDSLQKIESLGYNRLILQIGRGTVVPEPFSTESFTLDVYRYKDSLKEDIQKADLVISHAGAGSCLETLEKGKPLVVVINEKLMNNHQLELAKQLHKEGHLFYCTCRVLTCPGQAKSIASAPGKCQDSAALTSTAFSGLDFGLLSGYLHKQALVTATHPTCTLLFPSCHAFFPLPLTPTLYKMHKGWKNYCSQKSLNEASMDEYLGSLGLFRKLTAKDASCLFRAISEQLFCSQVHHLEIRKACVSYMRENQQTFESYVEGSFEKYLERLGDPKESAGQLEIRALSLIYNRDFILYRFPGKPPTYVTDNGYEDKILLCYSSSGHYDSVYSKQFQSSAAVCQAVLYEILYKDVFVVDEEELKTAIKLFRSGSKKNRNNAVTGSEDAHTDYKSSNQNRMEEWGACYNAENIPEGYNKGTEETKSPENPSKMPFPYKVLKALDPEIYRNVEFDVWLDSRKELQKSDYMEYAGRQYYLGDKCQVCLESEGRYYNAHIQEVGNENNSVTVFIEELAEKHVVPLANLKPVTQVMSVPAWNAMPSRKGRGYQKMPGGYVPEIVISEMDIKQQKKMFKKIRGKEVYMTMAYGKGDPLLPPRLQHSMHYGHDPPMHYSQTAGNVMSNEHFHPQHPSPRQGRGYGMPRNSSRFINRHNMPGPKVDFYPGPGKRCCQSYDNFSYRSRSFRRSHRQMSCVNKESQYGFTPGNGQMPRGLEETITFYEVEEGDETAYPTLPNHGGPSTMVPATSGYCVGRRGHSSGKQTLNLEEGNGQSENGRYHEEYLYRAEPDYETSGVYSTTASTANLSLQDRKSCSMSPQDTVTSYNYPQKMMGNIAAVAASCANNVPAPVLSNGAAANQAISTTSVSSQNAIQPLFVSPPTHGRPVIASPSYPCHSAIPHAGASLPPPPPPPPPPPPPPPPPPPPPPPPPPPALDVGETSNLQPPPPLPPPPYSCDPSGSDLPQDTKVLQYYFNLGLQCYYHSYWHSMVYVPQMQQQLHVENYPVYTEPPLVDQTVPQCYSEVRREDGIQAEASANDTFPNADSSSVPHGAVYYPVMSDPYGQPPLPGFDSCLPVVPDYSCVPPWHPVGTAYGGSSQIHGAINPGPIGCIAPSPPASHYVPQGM
How it was run: (§1)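 In triplicate, 495 µg of HEK293T lysate per sample was incubated with fragment at 200 µM or vehicle for 3 h. Biotin-Ahx-Ub-VS was then added to 0.5 µM final for 1 h, and labelled DUBs were captured with NeutrAvidin, digested with LysC and trypsin, and measured by diaPASEF LC-MS/MS. Data are average log2 fragment/vehicle ratios by unpaired t-test from global-median-normalised Spectronaut label-free quantities, restricted to proteins with ≥2 unique peptides.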

ATXN3 = ATXN3 (UniProt P54252)
ATXN3, sequence (P54252 whole entry): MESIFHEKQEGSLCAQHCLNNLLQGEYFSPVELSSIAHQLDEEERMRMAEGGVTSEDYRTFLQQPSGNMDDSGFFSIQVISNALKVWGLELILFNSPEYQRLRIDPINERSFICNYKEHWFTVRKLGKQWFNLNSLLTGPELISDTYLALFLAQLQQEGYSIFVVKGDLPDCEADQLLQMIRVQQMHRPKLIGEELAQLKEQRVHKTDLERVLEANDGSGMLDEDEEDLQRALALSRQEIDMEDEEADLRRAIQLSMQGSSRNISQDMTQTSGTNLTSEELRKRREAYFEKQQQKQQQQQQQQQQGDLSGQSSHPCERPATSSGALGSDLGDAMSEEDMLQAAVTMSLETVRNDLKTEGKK
How it was run: as §1

BAP1 = molecular target: T2, BAP1 (UniProt Q92560)
T2 sequence (whole entry): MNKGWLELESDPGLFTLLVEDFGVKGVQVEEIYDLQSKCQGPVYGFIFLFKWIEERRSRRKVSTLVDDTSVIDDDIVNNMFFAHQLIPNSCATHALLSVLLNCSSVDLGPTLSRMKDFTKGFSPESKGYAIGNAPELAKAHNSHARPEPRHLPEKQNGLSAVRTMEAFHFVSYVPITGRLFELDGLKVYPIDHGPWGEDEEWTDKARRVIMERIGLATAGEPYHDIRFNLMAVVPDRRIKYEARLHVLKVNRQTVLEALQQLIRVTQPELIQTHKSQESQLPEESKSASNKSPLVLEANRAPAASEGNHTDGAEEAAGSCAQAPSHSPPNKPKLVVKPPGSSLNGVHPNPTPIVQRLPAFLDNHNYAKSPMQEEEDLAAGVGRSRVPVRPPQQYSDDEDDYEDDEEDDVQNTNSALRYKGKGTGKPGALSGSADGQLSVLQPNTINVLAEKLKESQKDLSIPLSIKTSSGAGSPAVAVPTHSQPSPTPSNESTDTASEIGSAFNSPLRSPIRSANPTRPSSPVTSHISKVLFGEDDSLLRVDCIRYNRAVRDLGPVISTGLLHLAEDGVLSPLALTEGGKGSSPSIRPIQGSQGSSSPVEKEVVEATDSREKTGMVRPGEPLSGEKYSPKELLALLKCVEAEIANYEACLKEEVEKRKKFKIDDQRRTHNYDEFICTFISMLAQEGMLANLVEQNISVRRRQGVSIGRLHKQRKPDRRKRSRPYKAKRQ
How it was run: as §1

EIF3F = EIF3F (UniProt O00303)
EIF3F, sequence (O00303 whole entry): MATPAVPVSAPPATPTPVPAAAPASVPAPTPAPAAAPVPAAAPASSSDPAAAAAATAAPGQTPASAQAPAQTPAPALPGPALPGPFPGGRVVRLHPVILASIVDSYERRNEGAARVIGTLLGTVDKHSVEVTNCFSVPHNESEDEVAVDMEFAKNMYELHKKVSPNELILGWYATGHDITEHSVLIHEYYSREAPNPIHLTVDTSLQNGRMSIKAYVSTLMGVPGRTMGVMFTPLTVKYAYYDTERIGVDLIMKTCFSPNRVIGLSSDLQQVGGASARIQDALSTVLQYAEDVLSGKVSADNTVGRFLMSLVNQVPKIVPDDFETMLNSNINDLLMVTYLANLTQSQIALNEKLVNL
How it was run: as §1

EIF3H = EIF3H (UniProt O15372)
EIF3H, sequence (O15372 whole entry): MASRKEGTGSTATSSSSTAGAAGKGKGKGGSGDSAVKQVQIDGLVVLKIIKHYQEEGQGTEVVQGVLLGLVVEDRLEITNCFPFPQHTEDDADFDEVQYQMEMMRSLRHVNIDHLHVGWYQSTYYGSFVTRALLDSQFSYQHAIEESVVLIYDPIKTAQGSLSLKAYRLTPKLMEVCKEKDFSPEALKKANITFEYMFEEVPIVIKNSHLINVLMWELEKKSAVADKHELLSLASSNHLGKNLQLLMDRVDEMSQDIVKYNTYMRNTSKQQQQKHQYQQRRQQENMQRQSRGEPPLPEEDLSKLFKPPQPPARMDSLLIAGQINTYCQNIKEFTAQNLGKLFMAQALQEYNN
How it was run: as §1

FAM105A = molecular target: T3, FAM105A (UniProt Q9NUU6)
T3 sequence (whole entry): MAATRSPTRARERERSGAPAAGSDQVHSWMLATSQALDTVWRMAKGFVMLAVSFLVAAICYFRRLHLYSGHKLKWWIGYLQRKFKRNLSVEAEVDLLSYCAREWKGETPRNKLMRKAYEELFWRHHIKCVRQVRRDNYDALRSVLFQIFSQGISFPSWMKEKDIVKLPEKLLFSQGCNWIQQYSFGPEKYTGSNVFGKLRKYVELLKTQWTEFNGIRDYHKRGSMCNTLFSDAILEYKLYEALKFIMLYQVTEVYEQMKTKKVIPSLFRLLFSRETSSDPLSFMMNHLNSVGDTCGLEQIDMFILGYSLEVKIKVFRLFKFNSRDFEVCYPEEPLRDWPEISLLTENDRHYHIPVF
How it was run: as §1

OTUB1 = OTUB1 (UniProt Q96FW1)
OTUB1, sequence (Q96FW1 whole entry): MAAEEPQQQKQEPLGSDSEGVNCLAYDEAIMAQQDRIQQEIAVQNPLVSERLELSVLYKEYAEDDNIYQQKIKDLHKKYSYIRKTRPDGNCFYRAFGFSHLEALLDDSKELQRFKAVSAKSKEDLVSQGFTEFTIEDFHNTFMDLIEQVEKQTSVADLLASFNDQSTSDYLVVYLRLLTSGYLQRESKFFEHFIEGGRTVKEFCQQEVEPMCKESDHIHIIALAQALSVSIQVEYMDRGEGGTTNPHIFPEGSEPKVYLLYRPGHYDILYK
How it was run: as §1

OTUD4 = molecular target: T4, OTUD4 (UniProt Q01804)
T4 sequence (whole entry): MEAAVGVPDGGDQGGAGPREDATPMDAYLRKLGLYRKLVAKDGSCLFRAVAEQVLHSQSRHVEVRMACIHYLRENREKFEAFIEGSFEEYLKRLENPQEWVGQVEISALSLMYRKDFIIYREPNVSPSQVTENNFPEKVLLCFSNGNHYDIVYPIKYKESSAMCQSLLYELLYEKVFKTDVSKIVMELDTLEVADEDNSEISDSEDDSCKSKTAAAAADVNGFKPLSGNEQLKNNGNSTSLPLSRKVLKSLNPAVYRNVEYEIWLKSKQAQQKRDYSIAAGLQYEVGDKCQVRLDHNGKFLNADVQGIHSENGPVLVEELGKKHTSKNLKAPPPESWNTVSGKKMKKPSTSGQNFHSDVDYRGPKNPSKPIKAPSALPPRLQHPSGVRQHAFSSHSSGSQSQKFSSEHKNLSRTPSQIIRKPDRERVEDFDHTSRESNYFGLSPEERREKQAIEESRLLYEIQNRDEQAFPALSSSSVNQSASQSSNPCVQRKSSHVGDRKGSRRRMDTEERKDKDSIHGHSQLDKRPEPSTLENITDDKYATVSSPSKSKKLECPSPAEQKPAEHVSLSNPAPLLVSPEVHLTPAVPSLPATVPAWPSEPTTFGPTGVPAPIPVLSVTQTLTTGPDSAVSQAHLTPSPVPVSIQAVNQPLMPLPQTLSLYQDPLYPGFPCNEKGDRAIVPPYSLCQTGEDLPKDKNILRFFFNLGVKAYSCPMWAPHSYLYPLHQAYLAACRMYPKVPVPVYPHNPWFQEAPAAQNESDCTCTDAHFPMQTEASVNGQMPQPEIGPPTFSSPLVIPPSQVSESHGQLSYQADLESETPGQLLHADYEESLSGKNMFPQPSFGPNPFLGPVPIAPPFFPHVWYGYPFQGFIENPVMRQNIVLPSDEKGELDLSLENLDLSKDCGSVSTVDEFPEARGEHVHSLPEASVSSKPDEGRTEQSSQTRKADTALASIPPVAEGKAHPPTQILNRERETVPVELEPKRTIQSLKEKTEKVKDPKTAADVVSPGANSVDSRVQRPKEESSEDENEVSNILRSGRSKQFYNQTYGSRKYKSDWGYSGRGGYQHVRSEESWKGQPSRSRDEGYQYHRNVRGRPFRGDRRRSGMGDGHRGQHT
How it was run: as §1

OTUD5 = molecular target: T5, OTUD5 (UniProt Q96G74)
T5 sequence (whole entry): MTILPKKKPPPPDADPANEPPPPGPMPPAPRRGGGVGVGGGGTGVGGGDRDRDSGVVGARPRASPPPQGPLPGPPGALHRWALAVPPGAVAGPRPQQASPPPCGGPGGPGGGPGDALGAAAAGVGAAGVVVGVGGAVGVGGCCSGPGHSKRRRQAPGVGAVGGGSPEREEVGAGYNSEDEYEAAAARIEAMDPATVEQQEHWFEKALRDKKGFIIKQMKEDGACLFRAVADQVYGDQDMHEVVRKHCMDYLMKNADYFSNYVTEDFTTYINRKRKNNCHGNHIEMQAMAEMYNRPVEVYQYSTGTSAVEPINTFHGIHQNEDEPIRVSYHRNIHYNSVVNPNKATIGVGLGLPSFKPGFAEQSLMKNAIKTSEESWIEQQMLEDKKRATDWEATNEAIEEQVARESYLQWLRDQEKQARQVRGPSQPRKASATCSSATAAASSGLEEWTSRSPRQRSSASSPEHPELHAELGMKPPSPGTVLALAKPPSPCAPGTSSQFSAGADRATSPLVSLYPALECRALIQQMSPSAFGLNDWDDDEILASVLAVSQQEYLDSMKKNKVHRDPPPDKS
How it was run: as §1

Measured: log2 ratio of Biotin-Ahx-Ub-VS probe labelling

O=C(CCl)N1CCC(c2ccn[nH]2)C1 (centres undefined)
inactive: ALG13 -0.443 | ATXN3 -0.622 | BAP1 -0.721 | EIF3F -0.232 | EIF3H 0.0161 | FAM105A -0.198 | OTUB1 -0.156 | OTUD4 -0.303 | OTUD5 -0.376
